Experimental data as given in PubChem BioAssay AID624416 (The Scripps Research Institute Molecular Screening Center, 2012).
Among all 360,000 compounds or so, about 1,500 (0.42%) were called active. Many of the other results were omitted from the sample, so actives are more common in it than they were. A number with no mark means an inactive call. No stated cut-off is given here; in the data, active means inhibition above about 8.5%; inactive means the rest.

system: HIV-1 gp120 / PG9 antibody interaction; assay: small molecules engaging PG9 antibody – biochemical, TR-FRET, primary screen (AID 624416); details: TR-FRET gp120-PG9 antibody binding; at 6.7 µM; active compounds read high

| SMILES | inhibition |
| --- | --- |
| CCc1cccc(NC(=O)C2CCCN(S(=O)(=O)c3ccc4[nH]c(=O)ccc4c3)C2)c1 (configuration not stated) | 0.8% |
| CCC(C)C(=O)Nc1cc([N+](=O)[O-])ccc1Cl (configuration not stated) | -4.15% |
| C=CCOc1cccc(C2C(C(=O)c3ccc(C)o3)=C(O)C(=O)N2c2nnc(C)s2)c1 (configuration not stated) | 2.85% |
| CC(C)CCNC(=O)c1cccnc1Sc1ccccc1 | -0.45% |
| Cc1nc(-c2ccccc2)sc1-c1nc(-c2ccccc2)ncc1S(=O)(=O)c1ccccc1 | 10.9% (active) |
| CC(C)[C@@H](C)/C=C/[C@@H](C)[C@H]1CC[C@@H]2[C@]1(C)CCC1[C@]23C=C[C@]2(C[C@@H](O)CC[C@]12C)N(c1ccc([N+](=O)[O-])cn1)O3 (some centres not stated) | -1.14% |
| CC(=O)C1=C(C)N(Cc2ccccc2)C(=S)NC1c1cccc(Br)c1 (configuration not stated) | -1.42% |
| Cc1[nH]c2ccccc2c1SCC(=O)Nc1nccs1 | -0.77% |
| OC(c1nnc(-c2ccccc2)o1)c1cccs1 (configuration not stated) | -1.12% |
| COc1cccc(CNC(=O)c2cccnc2Sc2ccc(Cl)cc2)c1 | 14.9% (active) |
| O=C(COC(=O)c1ccccc1Cl)NC1CCCCCCC1 | -1.4% |
| O=C(Nc1nnc(-c2ccccc2F)s1)c1ccccc1F | 13.2% (active) |
| O=S1(=O)c2c(cccc2N2CCCC2)O[C@H](COCc2ccccc2)CN1C1CC1 | -1.25% |
| O=C1COc2ccc(C(=O)COC(=O)c3cccnc3Cl)cc2N1 | -1.31% |
| CCOc1cc(C2C(C(=O)c3ccco3)=C(O)C(=O)N2Cc2ccccc2)ccc1O (configuration not stated) | 0.36% |
| CCOC(=O)/C=C/c1ccccc1O | 0.44% |
| Nc1ncnc2c1ncn2C1OC(CO)CC1O (configuration not stated) | -0.46% |
| CCOc1cc(C2C(C(=O)OC)=CN(C3CCCC3)C=C2C(=O)OC)cc(Br)c1O | 62.6% (active) |
| COC(=O)[C@]12C[C@H](CC(=O)NCCc3ccccc3OC)C(=O)N(Cc3ccccc3)C1=C[C@H](C(C)C)O[C@@H]2C1CC1 | -0.91% |
| Cc1cc(C#N)c(SCC(N)=O)nc1-c1ccc(F)cc1 | -0.54% |
| COc1ccc(NC(=O)N(C)C[C@@H]2OCCCC[C@@H](C)Oc3ccc(NC(=O)NC4CCCCC4)cc3C(=O)N([C@H](C)CO)C[C@@H]2C)cc1 | -0.95% |

| SMILES | inhibition |
| --- | --- |
| C[C@H](O)[C@@H]1C(=O)N2CCc3c([nH]c4c(-c5ccc6c(c5)OCO6)cccc34)[C@@H]2C[C@@H]1N(C)C(=O)c1ccco1 | -1.4% |
| CC(=NNC(N)=O)c1ccc(Cl)c(-n2cccc2)c1 | 0.53% |
| COC(=O)[C@]12C[C@H](CC(=O)NCCC(C)C)C(=O)N(CCc3ccc(OC)c(OC)c3)C1=C[C@H](C(C)(C)C)O[C@@H]2C | 0.69% |
| CC(=O)Nc1ccc(Nc2nc3c(S(=O)(=O)c4ccc(C)c(C)c4)nnn3c3ccccc23)cc1 | 1.78% |
| COCCCN1C(=O)C(=O)/C(=C(/O)c2ccc3c(c2)CC(C)O3)C1c1cccnc1 (configuration not stated) | 3.22% |
| CC1(C)OC(=O)C2=C(CC(CCc3ccccc3)OC2c2ccc(Cl)cc2)O1 (configuration not stated) | 1.11% |
| CC(=O)c1sc(NC(=O)CCCOc2ccccc2C)nc1C | 12% (active) |
| C[C@@H]1ON(C)[C@H]2C[C@H]3c4cc(N5CCOCC5)ccc4CCN3C[C@@H]12 | -1.04% |
| O=C(O)Cn1cnc2c(NCc3ccccc3)ncnc21 | 1.02% |
| Nc1nc2c(ncn2[C@@H]2O[C@H](C(=O)N[C@@H](Cc3ccccc3)C(=O)NCc3ccccc3)[C@@H](O)[C@H]2O)c(=O)[nH]1 | 0.08% |
| Cc1nn(C)cc1C(=O)Nc1ccccc1Br | -1.45% |
| COC(=O)Cc1nnn2c1[C@H](C)[C@H](c1ccccc1Br)OCC2 | 1.33% |
| O=C(NN=Cc1ccco1)C(=O)Nc1ccc(Cl)c([N+](=O)[O-])c1 | -2.26% |
| COc1cccc(NC(=O)N(C)C[C@@H]2OCc3cn(nn3)CCCC(=O)N([C@@H](C)CO)C[C@H]2C)c1 | 0.85% |
| COc1ccc(C2/C(=C(/O)c3ccc4c(c3)CC(C)O4)C(=O)C(=O)N2Cc2ccncc2)cc1 (configuration not stated) | 2.5% |
| COCCNC(=S)N(C)[C@H]1C[C@H]2c3[nH]c4ccccc4c3CCN2C[C@H]1[C@H](C)O | -0.82% |
| O=C(Oc1ccccc1)Oc1ccc2c(c1)oc(=O)c1ccccc12 | 28.2% (active) |
| COc1ccc(CCNC(=O)CSc2nnc3ccc(-c4ccncc4)nn23)cc1 | -1.52% |
| COc1cccc(-c2cc(CNC(=O)[C@@H](Cc3ccccc3)NC(=O)[C@H]3O[C@@H](n4cnc(C(N)=O)n4)[C@H](O)[C@@H]3O)no2)c1 | -2.73% |
| N#Cc1ccccc1NC(=O)c1cccc(COc2ccc(Cl)cc2Cl)c1 | 19.9% (active) |
| COC(=O)[C@]1(Cc2ccccc2)NC=C(C(=O)c2ccccc2)[C@@H]1c1cccc(OC)c1 | -1.25% |

| SMILES | inhibition |
| --- | --- |
| C=CCOc1cccc(C2C(C(=O)c3ccc(C)o3)=C(O)C(=O)N2CCCn2ccnc2)c1 (configuration not stated) | 11.1% (active) |
| NNc1nc2c(Cl)cccc2s1 | -3.22% |
| CCc1ccc(C(=O)CSc2nnc(C)c(=O)[nH]2)cc1 | -0.93% |
| CC(=O)N1C[C@@H](CO)[C@@H](N(C)C(=O)C(C)(C)C)C[C@H]1c1ccccc1Br | 0.03% |
| Cc1cc2c3ccccc3[nH]c(=O)n2n1 | 0.66% |
| NC(=O)c1ncn([C@@H]2O[C@H](C(=O)O)[C@@H](O)[C@H]2O)n1 | -0.47% |
| CC(C)C[C@H](NC(=O)CC1CCCC1)C(=O)N1CCC[C@H]1C(=O)NCc1ccccc1 | -0.84% |
| CSc1nc2c(c(=O)[nH]1)C(c1cccc(Cl)c1Cl)CC(=O)N2 (configuration not stated) | -0.61% |
| Nc1nc2c(Br)ccc(Br)c2cc1C(=O)NCCc1ccccc1 | 3.73% |
| N#Cc1c(-c2cccs2)nc(SCC(=O)c2ccc(Br)cc2)[nH]c1=O | 23.5% (active) |
| C=CCN1C(=O)N(Cc2ccccc2)c2ccccc2S1(=O)=O | -0.26% |
| CCc1ccc(C2=CC(=O)CC(C)(C)C2=O)cc1 | -0.98% |
| COc1cccc(NS(=O)(=O)c2ccc3[nH]cc(C(=O)NCCCOC(C)C)c(=O)c3c2)c1 | 10.3% (active) |
| CCN(CC)CCNC(=O)c1ccc(NS(=O)(=O)c2ccc3c(c2)OCCO3)cc1 | -1.11% |
| COC(=O)[C@]12C[C@H](CC(=O)NCc3ccc(OC)c(OC)c3)C(=O)N(Cc3ccccc3)C1=C[C@H](C(C)C)O[C@@H]2C1CC1 | -0.45% |
| COC(=O)C1=CN(Cc2ccc(OC)cc2)C=C(C(=O)OC)C1c1ccc(O)c(OC)c1 | -1.15% |
| CCc1c(-c2ccccc2)nc(N)c(C#N)c1-c1cccs1 | -2.39% |
| COC(=O)c1c(-c2ccc(OC)cc2)c2c(c3c4ccccc4n(S(=O)(=O)c4ccc(C)cc4)c13)C(=O)N(C)C2 | 0.17% |
| C[C@H](O)[C@@H]1CN2CCc3ccc(-c4ccc5c(c4)OCO5)cc3[C@@H]2C[C@@H]1N(C)C(=O)C1CCCCC1 | 2.47% |
| CCCN1C(=O)c2[nH]nc(-c3ccccc3)c2C1c1ccccc1 (configuration not stated) | -1.03% |
| CCOc1ccccc1C(=O)N1CCC[C@@H]1C(=O)N1CCC[C@H]1C(=O)NCc1ccccc1 | 2.14% |

| SMILES | inhibition |
| --- | --- |
| CC(=O)Nc1ccc(S(=O)(=O)N2CCN(S(=O)(=O)c3cccs3)CC2)cc1 | 1.11% |
| CCOC(=O)Cc1csc(NC(=O)CSc2nnc(-c3cccnc3)n2Cc2ccco2)n1 | -0.33% |
| Nc1nc2c(ncn2[C@@H]2O[C@H](C(=O)N[C@H](Cc3ccccc3)C(=O)NCC3CCCCC3)[C@@H](O)[C@H]2O)c(=O)[nH]1 | -1.03% |
| CC(C)N(c1ccccc1)c1ncnc(NCCC(=O)O)c1[N+](=O)[O-] | -1.67% |
| CCc1ccccc1OCC(=O)Nc1ccc2c(c1)OCCO2 | -0.52% |
| Cc1csc(SCC(=O)Nc2ccc(C)c(S(=O)(=O)N(C)C)c2)n1 | -0.14% |
| O=C(C1=C(O)C(=O)N(Cc2ccccc2)C1c1ccco1)c1ccco1 (configuration not stated) | 17.9% (active) |
| COC(=O)c1ccc(CN2C(=O)[C@]3(OCCC=C[C@H]3C)c3c(Br)cccc32)cc1 | 0.64% |
| Fc1cc(F)c2nc(Nc3nc4c(F)cccc4s3)sc2c1 | 12.7% (active) |
| COc1ccc(-n2nc3c(c2NC(=O)c2ccc(N4C(=O)CCC4=O)cc2)CSC3)cc1 | 0.18% |
| COc1ccccc1-c1ccc([C@@H]2C[C@H]3[C@H](CON3C)CN2S(=O)(=O)c2cc(Cl)cc(Cl)c2)cc1 | -0.23% |
| Cc1nc2cc(NC(=O)CSc3nc4c(C)cccc4cc3C#N)ccc2s1 | 16% (active) |
| O=C(COC(=O)c1cccc(Cl)c1Cl)NC1CCCCCC1 | -0.6% |
| Cc1nnc(OCC(=O)NCCC2=CCCCC2)c2ccccc12 | -0.11% |
| CC(C)(C)C(c1nc2ccccc2[nH]1)n1c(Cc2csc3ccccc23)nc2ccccc21 (configuration not stated) | 3.67% |
| CC1(C)Cc2ccccc2-c2[nH]c(=S)[nH]c(=O)c21 | 35% (active) |
| C=CCn1c(=NC(=O)c2ccc(S(=O)(=O)N3CCCC3)cc2)sc2cc(NC(C)=O)ccc21 | 13% (active) |
| COC(=O)C1=C(C)N(Cc2ccccc2C(F)(F)F)C(=NCC2CC2)NC1c1cccc(Cl)c1 (configuration not stated) | -1.5% |
| O=C1COc2ccc(C(=O)COC(=O)c3ccccc3Cl)cc2N1 | 28.2% (active) |
